For 13 compounds, Potency results are on record in PubChem BioAssay (NCATS).

Results filed as inconclusive are left out. Unmarked numbers belong to inactive results. Activity calls are given as the source filed them. The call rests on the fitted dose curve; in most records, active means well fitted curve in the direction sought with a large enough effect; inconclusive means small, poorly fitted or top-dose-only effect, or another doubt; inactive means no such curve, though single readings can be large; an effect the other way counts as inactive or inconclusive.

A short description of experiment [1]: qHTS of pediatric cancer cell lines to identify multiple opportunities for drug repurposing: Primary screen for SK-N-MC cells (AID 1347093). Further: potency means the concentration at half of the fitted maximal effect. The gist of the method: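 Metabolically active cells were quantified by ATP-dependent luminescence (CellTiter-Glo, 15 min at room temperature) following 48 h treatment. Cells had been plated at 500-1,000 per well and settled for 5 h beforehand.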

The nature of experiment [2]: qHTS of pediatric cancer cell lines to identify multiple opportunities for drug repurposing: Primary screen for BT-37 cells (AID 1347094). Further: potency means the concentration at half of the fitted maximal effect. The gist of the method: (§1)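 Following a 5-hour attachment period, cells at 500-1,000/well received compounds and were cultured for 48 hours. CellTiter-Glo was added and luminescence read to estimate viable, metabolically active cells.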

Experiment [3] in a line: qHTS of pediatric cancer cell lines to identify multiple opportunities for drug repurposing: Primary screen for NB-EBc1 cells (AID 1347095). Further: potency means the concentration at half of the fitted maximal effect. The gist of the method:
as §1

Experiment [4] in a line: qHTS of pediatric cancer cell lines to identify multiple opportunities for drug repurposing: Primary screen for SK-N-SH cells (AID 1347098). Further: nearly all actives have a fitted effect of over 65% in size. Further: potency means the concentration at half of the fitted maximal effect. The gist of the method:
(§2)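 Cells (500-1,000/well) rested 5 h, then received compounds for 48 h; metabolically active cells were measured by CellTiter-Glo luminescence. Final concentrations spanned up to 46 µM (MIPE, 11-point) or 0.59 nM-46 µM (NPC, 8-point) in primary screens, 11-point in follow-ups.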

The nature of experiment [5]: qHTS of pediatric cancer cell lines to identify multiple opportunities for drug repurposing: Primary screen for NB1643 cells (AID 1347099). Further: nearly all actives have a fitted effect of over 50% in size. Further: potency means the concentration at half of the fitted maximal effect. The procedure, abridged:
as §1

A short description of experiment [6]: qHTS of pediatric cancer cell lines to identify multiple opportunities for drug repurposing: Primary screen for LAN-5 cells (AID 1347100). Further: potency means the concentration at half of the fitted maximal effect. The gist of the method:
(§3)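 Viability after 48 h compound treatment at 37C, 500-1,000 cells/well, read as ATP luminescence with CellTiter-Glo. Primary screens used 11-point (MIPE, 0.78 nM-46 µM) or 8-point (NPC, 0.59 nM-46 µM) final concentrations; follow-up screens used 11-point dilutions.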

Experiment [7] in a line: qHTS of pediatric cancer cell lines to identify multiple opportunities for drug repurposing: Primary screen for OHS-50 cells (AID 1347103). Further: nearly all actives have a fitted effect of over 40% in size. Further: potency means the concentration at half of the fitted maximal effect. The gist of the method: as §2
Experiment [8] in a line: qHTS of pediatric cancer cell lines to identify multiple opportunities for drug repurposing: Primary screen for MG 63 (6-TG R) cells (AID 1347105). Further: nearly all actives have a fitted effect of over 50% in size. Further: potency means the concentration at half of the fitted maximal effect. The procedure, abridged: as §1
Experiment [9] is described as follows: qHTS of pediatric cancer cell lines to identify multiple opportunities for drug repurposing: Primary screen for control Hh wild type fibroblast cells (AID 1347106).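 Further: series mostly up to about 46 µM; a drop in luminescence marks cytotoxicity and a rise apparent proliferation; nearly all actives have a fitted effect of over 55% in size.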 The procedure, abridged:
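Cells (500-1,000/well) in growth media were settled 5 h at 37 degrees C, then given compounds for 48 h. Viability was read as CellTiter-Glo luminescence. Primary runs used MIPE at 11 points (0.78 nM-46 µM) and NPC at 8 points (0.59 nM-46 µM); follow-ups used 11 points.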

Experiment [10] in a line: qHTS of pediatric cancer cell lines to identify multiple opportunities for drug repurposing: Primary screen for U-2 OS cells (AID 1347096). Further: nearly all actives have a fitted effect of over 50% in size. Further: potency means the concentration at half of the fitted maximal effect. The gist of the method:
as §3

A short description of experiment [11]: qHTS of pediatric cancer cell lines to identify multiple opportunities for drug repurposing: Primary screen for Saos-2 cells (AID 1347097). Further: nearly all actives have a fitted effect of over 40% in size. Further: potency means the concentration at half of the fitted maximal effect. The procedure, abridged: as §1
A short description of experiment [12]: qHTS of pediatric cancer cell lines to identify multiple opportunities for drug repurposing: Primary screen for RD cells (AID 1347104). Further: nearly all actives have a fitted effect of over 55% in size. Further: potency means the concentration at half of the fitted maximal effect. The gist of the method:
as §1

Experiment [13] can be described thus: qHTS of pediatric cancer cell lines to identify multiple opportunities for drug repurposing: Primary screen for Rh30 cells (AID 1347107). Further: series mostly up to about 46 µM; nearly all actives have a fitted effect of over 75% in size. The procedure, abridged:
as §3

Experiment [14] can be described thus: qHTS of pediatric cancer cell lines to identify multiple opportunities for drug repurposing: Primary screen for BT-12 cells (AID 1347101). Further: nearly all actives have a fitted effect of over 25% in size. Further: potency means the concentration at half of the fitted maximal effect. The procedure, abridged: as §2
Experiment [15] in a line: qHTS of pediatric cancer cell lines to identify multiple opportunities for drug repurposing: Primary screen for Rh18 cells (AID 1347102). Further: nearly all actives have a fitted effect of over 65% in size. Further: potency means the concentration at half of the fitted maximal effect. The procedure, abridged: as §3
A short description of experiment [16]: qHTS of pediatric cancer cell lines to identify multiple opportunities for drug repurposing: Primary screen for Rh41 cells (AID 1347108).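 Further: series mostly up to about 46 µM; luminescence drop marks cytotoxic hits; nearly all actives have a fitted effect of over 70% in size.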 The gist of the method:
as §1

A short description of experiment [17]: qHTS of pediatric cancer cell lines to identify multiple opportunities for drug repurposing: Confirmatory screen for A673 cells (AID 1347110). Further: nearly all actives have a fitted effect of over 65% in size. Further: potency means the concentration at half of the fitted maximal effect. The gist of the method:
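Viability was read as ATP luminescence (CellTiter-Glo) after 48 h of compound exposure at 37 C in A673 cells seeded at 500-1,000/well. Titrations reached 46 uM final, with 11 points in the confirmatory screen. Concentration-response curves were fitted directly.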

Experiment [18] in a line: qHTS of pediatric cancer cell lines to identify multiple opportunities for drug repurposing: Confirmatory screen for NB1643 cells (AID 1347109). Further: potency means the concentration at half of the fitted maximal effect; nearly all actives have a fitted effect of over 45% in size. The procedure, abridged:
as §3

Experiment [19] in a line: qHTS of pediatric cancer cell lines to identify multiple opportunities for drug repurposing: Confirmatory screen for SK-N-MC cells (AID 1347111).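 Further: potency means the concentration at half of the fitted maximal effect; cells exposed to compound for 48 h before the readout; nearly all actives have a fitted effect of over 70% in size.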 The gist of the method: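 SK-N-MC cells at 500-1,000 cells/well in growth media were pre-incubated 5 h, then exposed to compounds at 11-point dilutions for 48 h at 37 degrees C, 5% CO2. Viability was read as CellTiter-Glo luminescence.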

For `O=C(Nc1nnc(-c2ccco2)o1)c1cc(-c2ccccc2)nc2ccccc12`, the Potency in experiment [1] was 11.8 µM (active); in [2], 27.3 µM (active); in experiment [3], 8.33 µM (active); in [4], 30.4 µM (active); in experiment [5], 10.5 µM (active); in experiment [6], 20.9 µM (active). The figures for the Potency in [7] and in experiment [8] were 30.6 µM (active) and 14.8 µM (active), respectively. In experiment [9], the Potency entry was “inactive”.

Consider `CC1=C(C(=O)Nc2cc3cn[nH]c3cc2F)C(c2ccc(Cl)cc2F)N=C(c2ccnc(Cl)c2)N1` (stereo not given), for which the Potency in experiment [1] is 11.8 µM (active); in [2], 24.3 µM (active); in [3], 10.5 µM (active); in experiment [11], 5.9 µM (active); in experiment [4], 19.2 µM (active); in experiment [6], 9.35 µM (active). Further, the Potency result in experiment [10], in experiment [12], in experiment [9] and in experiment [13] was “inactive” throughout.

As for `CCn1c(=O)c2c(nc(C=Cc3ccc(OC)c(OC)c3)n2C)n(CC)c1=O`, the Potency in experiment [1] is 18.7 µM (active). The Potency entry in experiment [2], in experiment [3], in experiment [10], in experiment [11], in experiment [6] and in [14] was “inactive” throughout. Also, the Potency result in experiment [15], in experiment [8], in experiment [9] and in experiment [13] was “inactive” in each case.

On to `CN(C)CC[C@H](c1ccc(Cl)cc1)c1ccccn1`, for which, in experiment [1], the Potency was 10.5 µM (active). Moreover, the Potency result in experiment [2], in experiment [3], in experiment [10], in experiment [11], in experiment [6] and in [15] was “inactive” in each case. The Potency entry in [7], in [8], in [9] and in experiment [13] was “inactive” in each case.

With `COC(=O)[C@@H]1CC2=CC(=O)CC[C@]2(C)[C@@]23O[C@@H]2C[C@@]2(C)[C@H](CC[C@@]24CCC(=O)O4)[C@@H]13`, the Potency entry in experiment [1], in experiment [3], in [10], in experiment [11], in experiment [4] and in [5] was “inactive” in each case. Further, the Potency entry in [6], in experiment [14], in experiment [15], in experiment [12], in experiment [8] and in experiment [9] was “inactive” in each case. The Potency result in [13] and in experiment [16] was “inactive” each time.

Regarding `CN1[C@H]2CC(OC(=O)[C@@H](CO)c3ccccc3)C[C@H]1[C@H]1O[C@H]12` (stereo not given in full), the Potency entry in experiment [1], in experiment [2], in [3], in [11], in experiment [4] and in [6] was “inactive” in each case. Moreover, the Potency result in experiment [14], in experiment [15], in [7], in [12], in experiment [8] and in experiment [9] was “inactive” in each case. In addition, the Potency result in experiment [13] and in experiment [16] was “inactive” each time.

With `O=C(NCc1ccccc1)[C@H](Cc1ccccc1)NC(=O)[C@@H]1O[C@@H]1C(=O)NCCc1ccc(O)cc1`, the Potency in [1] was 23.5 µM (active); in experiment [11], 23.5 µM (active); in experiment [4], 21.5 µM (active); in experiment [17], 10.4 µM (active). Further, the Potency entry in experiment [3], in experiment [10], in experiment [6], in experiment [14], in experiment [9] and in [13] was “inactive” in each case. In [16], the Potency result was “inactive”.

In the case of `CC(=O)OC[C@@H]1O[C@@H](n2ccc(=O)[nH]c2=O)[C@H](OC(C)=O)[C@H]1OC(C)=O`, the Potency result in [1], in experiment [3], in experiment [10], in experiment [14], in experiment [12] and in experiment [8] was “inactive” in each case. Besides, the Potency entry in experiment [9] is “inactive”.

For `Cn1cnc2c(F)c(Nc3ccc(Br)cc3F)c(C(=O)NOCCO)cc21`, the Potency entry in experiment [1], in experiment [2], in experiment [11], in experiment [5], in [15] and in experiment [7] was “inactive” in each case. The Potency entry in experiment [8], in experiment [9], in experiment [13] and in [16] was “inactive” each time.

With `Cn1c(Nc2ccc(C(F)(F)F)cc2)nc2cc(Oc3ccnc(-c4ncc(C(F)(F)F)[nH]4)c3)ccc21`, the Potency in experiment [1] was 0.187 µM (active); in experiment [2] it was 2.43 µM (active); in experiment [3], 14.8 µM (active); in [10], 14.8 µM (active); in experiment [11], 2.96 µM (active); in experiment [4], 7.64 µM (active). Further, the Potency is 11.8 µM (active) in [5]; 10.5 µM (active) in experiment [6]; 8.63 µM (active) in experiment [14]; 4.18 µM (active) in experiment [12]; 20.8 µM (active) in experiment [18]; 7.37 µM (active) in [19]. In experiment [13], the Potency entry is “inactive”.

For the compound `C[C@H](NC(=O)Cc1cc(F)cc(F)c1)C(=O)N[C@H](C(=O)OC(C)(C)C)c1ccccc1`, the Potency in experiment [1] was 14.8 µM (active). The Potency result in experiment [2], in experiment [3], in experiment [10], in experiment [11], in experiment [6] and in experiment [14] was “inactive” throughout. Also, the Potency result in [15], in experiment [12], in experiment [9] and in [13] was “inactive” each time.

For `CC(C(C)N1CC(=O)NC(=O)C1)N1CC(=O)NC(=O)C1` (stereo not given), the Potency was 0.743 µM (active) in [1], 0.264 µM (active) in experiment [3], 0.743 µM (active) in experiment [6] and 2.93 µM (active) in experiment [19]. Also, the Potency result in experiment [10], in experiment [4], in experiment [14], in experiment [15], in experiment [12] and in experiment [8] was “inactive” in each case. In addition, the Potency entry in experiment [9], in experiment [13], in [16] and in [17] was “inactive” throughout.

Turning to `Nc1ccc(C(=O)Nc2cccc(-c3nc(N4CCOCC4)c4oc5ncccc5c4n3)c2)cn1`, the Potency in [1] is 1.18 µM (active); in experiment [2] it was 13.7 µM (active); in [3], 2.35 µM (active); in experiment [10], 18.7 µM (active); in experiment [11], 8.33 µM (active); in [5], 2.35 µM (active). Besides, the figures for the Potency in [6], in experiment [15] and in [12] were 6.62 µM (active), 14.8 µM (active) and 10.5 µM (active), respectively. Besides, the Potency entry in experiment [9] is “inactive”.
